Assay outcomes deposited in PubChem by National Center for Advancing Translational Sciences (NCATS).
Compounds with a hit are over-represented: about 8.7% of the library has one in this group of screens.
VACV mCherry inh = vaccinia inhibition (mCherry reporter) | hit rate 0.63% among 310,000 | Vaccinia virus mCherry reporter infection, fluorescence | Potency, µM (highest dose often 36.5 µM), for inactives: at the top dose activity change, negative = inhibition, actives largely listed as inhibitors; calls by dose curve; tested in A549 cells; further: nearly all actives have a fitted effect of over 35% in size
Pf growth 48h = P. falciparum growth inhibition at 48 hours (one generation); hit rate 5.9% among 310,000; P. falciparum luciferase growth in erythrocytes, 48 h; Potency, µM (top dose mostly 28.7 µM), for inactives: at the top dose activity change, negative = inhibition, hits mostly inhibitors; AID 504832
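Growth was read as firefly luciferase luminescence after a 48 h, 37 C, 5% CO2 exposure of compounds to reporter-bearing P. falciparum cultures (0.1% parasitemia, 2% hematocrit final) in Albumax-supplemented RPMI 1640.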
Pf growth 96h = P. falciparum growth inhibition at 96 hours | hit rate 6.9% among 320,000 | Potency, µM (highest dose often 28.7 µM), for the others: at the top dose activity change, negative = inhibition, hits mostly inhibitors | P. falciparum luciferase reporter growth, 96 h | AID 504834
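Compounds incubated with erythrocytes infected by luciferase-expressing P. falciparum (2% hematocrit, 0.05% parasitemia final) for 96 hours, 37 C in 5% CO2. Growth inhibition scored as decreased luciferase luminescence.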
AMA1-RON2 inh = AMA1-RON2 (P. falciparum) interaction inhibition; Potency, µM (doses to about 58.2 µM), without a hit: at the top dose activity change, negative = inhibition, usual class: inhibitors; AID 720542; AlphaScreen AMA1-biotinylated RON2 peptide binding; hit rate 0.2% among 360,000;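 further: 0% = vehicle wells and -100% = peptide control; nearly all actives have a fitted effect of over 45% in size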
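AMA1 (3D7) with his tag at 25 nM final met compounds first, then biotinylated RON2 peptide at 25 nM; detection used donor plus acceptor beads, 10 µg/mL apiece, read by AlphaScreen after 30 min at room temperature.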
VACV Venus inh = inhibitors of vaccinia virus (Venus reporter); Vaccinia virus Venus reporter expression, fluorescence; Potency, µM (highest dose often 36.5 µM), for inactives: top-dose activity change, negative = inhibition, usual class: inhibitors; hit rate 0.46% among 330,000; AID 720580; calls by dose curve; tested in A549 cells; further: nearly all actives have a fitted effect of over 30% in size
* = called active by the depositor; i = inactive; ? = inconclusive; nt = not tested or not shown; [ ] = another dose, or the depositor's remark. Unless noted, the call rests on the fitted dose curve; in most records, active means well fitted curve in the direction sought with a large enough effect; inconclusive means small, poorly fitted or top-dose-only effect, or another doubt; inactive means no such curve, though single readings can be large; an effect the other way counts as inactive or inconclusive. Unless noted, on the % scale 0 is the no-effect control and ±100 the full control effect; potency means the concentration at half of the fitted maximal effect.

SMILES | VACV mCherry inh | Pf growth 48h | Pf growth 96h | AMA1-RON2 inh | VACV Venus inh
Cc1ccc(C)c(Oc2coc3cc(OCC(=O)Nc4ccccc4C(C)C)ccc3c2=O)c1 | nt | 13.1µM* | 7.38µM* | nt | nt
CCOc1ccccc1NC(=O)NCc1ccc2c(c1)OCO2 | -12.6% | 7.9% | ? | 0.0% | -9.8%
Cc1cc(Cl)ccc1NC(=O)Cn1nc(C)c2c(C)n(-c3ccccc3)nc2c1=O | -15.0% | nt | nt | nt | -12.9%
COCc1[nH]nc2c1C(c1ccc(OC)cc1)C(C#N)=C(N)O2 (stereo not given) | -12.9% | -6.0% | 1.31µM* | -6.8% | -4.1%
CCNc1nc(Oc2ccc(=O)n(-c3ccccc3)n2)nc(N(C)C)n1 | -9.8% | -13.9% | 2.62µM* | 2.1% | -4.6%
C=CCC[C@@H](Cc1ccc(F)cc1)C(=O)OC[C@H](Cc1c[nH]c2ccccc12)NC(=O)[C@@H](CC=C)CC(=O)N[C@H](CO)Cc1ccccc1 | i | nt | nt | 23.7% | ?
CCC(=O)N1CCc2cc(S(=O)(=O)N3CCN(C(=O)c4ccco4)CC3)ccc21 | ? | ? | -14.1% | -12.5% | -21.1%
CCCOc1ccc(-c2nc(N3CCN(CC)CC3)c3ccccc3n2)cc1 | nt | 10.4µM* | 11.7µM* | -1.0% | nt
COc1ccccc1OCC(=O)N(Cc1nc(-c2ccccc2)no1)C(C)C | -9.4% | 5.2% | -3.6% | -5.2% | -12.4%
CSCC[C@H](NC(=O)OC(C)(C)C)c1nnc(SCC(=O)Nc2c(C)cccc2C)o1 | nt | nt | ? | 4.9% | -8.6%
CCOc1ccc(-n2c(C)nc3cc(C(=O)NCc4ccc(C)cc4)ccc32)cc1 | -7.7% | nt | nt | nt | -7.4%
Cn1ccc2c(N3CCCC3)cc3c(c21)C1CCC3C1 (stereo not given) | ? | nt | nt | -8.1% | ?
N#Cc1ccc(/C=C2/C=Cc3ccccc32)cc1 | i | nt | nt | nt | -13.6%
Cc1ccc(NC(=O)CSc2ccc(-c3sc(-c4ccccc4)nc3C)nn2)cc1F | -21.5% | nt | nt | nt | -12.0%
Cc1ccc2nc3c(c(Nc4cccc(O)c4)c2c1)CCC3 | nt | 5.22µM* | 21.5% | -6.4% | nt
Cc1cc(/C=C(/C#N)c2nc3ccccc3[nH]2)c(C)n1-c1cccc([N+](=O)[O-])c1 | nt | nt | 2.33µM* | -24.2% | ?
O=[N+]([O-])c1ccc(C=Nc2cccc3ccccc23)s1 | -18.5% | ? | 35.6% | -29.3% | -6.1%
CCCCc1nc2ccccc2n2c(-c3ccc(C)cc3)c3c(=O)n(C)c(=O)n(C)c3c12 | -12.2% | nt | nt | nt | 1.8%
CCOC(=O)CN1C(=O)S/C(=C\c2ccc(-c3ccc(C(=O)O)c(Cl)c3)o2)C1=O | nt | ? | -17.6% | 4.5% | nt
CCN(c1ccccc1)S(=O)(=O)c1ccc(N2CCN(c3ccccc3O)CC2)nc1 | nt | 6.57µM* | 9.28µM* | -1.0% | nt
NC(N)=NCC1COc2ccccc2O1 (stereo not given) | nt | ? | 2.13µM* | nt | nt
COc1cc(=O)n2c(c1C(=O)N(C)Cc1nccs1)CCN(Cc1ccc(F)c(F)c1)CC2 | i | nt | nt | nt | -10.3%
COc1ccc(N(C(C)C(=O)NN=C2CCCC2)S(C)(=O)=O)cc1 (stereo not given) | nt | 42.1% | 1.85µM* | 7.5% | nt
CCOc1ccc(OCCC(=O)OCC(=O)Nc2cccc(S(=O)(=O)N3CCCCC3)c2)cc1 | nt | nt | nt | -4.8% | nt
COC(=O)c1cc(NC(=O)c2cc(-c3ccc(OC)cc3)oc2C(F)(F)F)ccc1N1CCOCC1 | nt | 8.28µM* | 9.28µM* | -11.9% | nt
SMILES | VACV mCherry inh | Pf growth 48h | Pf growth 96h | AMA1-RON2 inh | VACV Venus inh
Fc1ccc(-c2nc3cnccn3c2NC2CCCC2)cc1 | nt | -22.2% | 18.3% | 16.0% | nt
O=C(Nc1nc2ccccc2n1CCN1CCOCC1)c1ccc(Cl)cc1 | i | 13.1µM* | ? | 40.0% | -1.6%
CC(=NNC(=S)Nc1cccc(Cl)c1)c1ccccn1 | 2.82µM* | nt | nt | -42.1% | ?
Cc1cc(O)c(C(c2ccccc2)N2CCC(C)CC2)c(=O)n1Cc1ccco1 (stereo not given) | -2.4% | nt | nt | nt | -5.9%
COc1ccc(C(CCN2CCN(c3ccccc3)CC2)c2c(O)cc(OC)cc2OC)cc1 (stereo not given) | ? | 1.04µM* | 0.465µM* | ? | -13.3%
COc1ccccc1C1CN(Cc2c(C)nn(C)c2Cl)Cc2ccccc2O1 (stereo not given) | -9.2% | nt | nt | nt | 1.8%
CC(C)(C)c1cc(CN(CCO)CCO)cc(C(C)(C)C)c1O | nt | 12.7% | nt | -10.0% | nt
CCN(CC)CCC#CC1(O)c2ccccc2-c2ccccc21 | -14.9% | -10.4% | 3.29µM* | -4.2% | -10.8%
C#CCOCCOCCOCCNc1nc(N2CCN(C(=O)CCCCCCCCCCNC(=O)[C@H](CCCCN)n3cc(C)nn3)CC2)nc(N2CCN(C(=O)CCCCCCCCCCNC(=O)[C@H](CCCN=C(N)N)n3cc(C[C@@H](C)CC)nn3)CC2)n1 | ? | 1.85µM* | 1.47µM* | ? | 10µM*
CC(=O)Nc1ccc(Nc2cc(C)nc3c(-c4ccccc4)c(C)nn23)cc1 | -12.1% | ? | 3.7µM* | 59.7% | -19.5%
O=C(CCN1C(=O)/C(=C/c2ccccc2)SC1=S)Nc1ccccn1 | nt | 31.9% | 10.8% | -4.2% | nt
O=C(NCc1cccs1)C1CCN(C(=O)N2CCOc3ccccc32)CC1 | -3.7% | nt | nt | nt | 1.6%
CC1=C(C(=O)Nc2cccc(C(F)(F)F)c2)C2(CCN(C(C)C)CC2)OC1=O | -10.7% | nt | nt | nt | -7.1%
Cc1ccc(C(=O)Nc2ccc3oc(-c4ccncc4)nc3c2)c(Cl)c1 | -1.8% | nt | nt | nt | -12.8%
CCCC(=O)N1c2nc(C(C)C)nn2C2(CCCCC2)[C@@H]2CCCC[C@@H]21 | -17.5% | nt | nt | nt | -23.3%
CCC(=O)Nc1ccc(S(=O)(=O)Nc2ncccn2)cc1 | nt | nt | 9.28µM* | -5.3% | nt
OC(CN1CCCCC1)Cn1c2ccc(Cl)cc2c2cc(Cl)ccc21 (stereo not given) | ? | 1.85µM* | ? | -22.2% | ?
COC(=O)c1ccc(OC)c(CSc2nnc(-c3ccc(C(C)(C)C)cc3)o2)c1 | i | nt | 0.657µM* | -2.2% | ?
COc1ccc(/C=N\NC(=O)c2ccccc2F)cc1COc1ccc(F)cc1F | -8.5% | ? | ? | 21.5% | -22.0%
Cc1cc(O)c(C(c2cccc(F)c2)N2CCN(c3ccccc3)CC2)c(=O)n1Cc1ccco1 (stereo not given) | -8.5% | nt | nt | nt | -8.9%
COc1ccc(C(C(=O)NC2CCCC2)N(C(=O)Cc2cccs2)C2CC2)cc1OC (stereo not given) | -18.4% | -15.3% | 0.0% | 8.9% | 1.2%
CCn1c(=O)cc(SCC(=O)N2CCN(C(=O)c3ccco3)CC2)c2ccccc21 | nt | -14.4% | 5.86µM* | -1.5% | nt
O=C(CCCCn1c(=O)c2ccccc2n(Cc2ccccc2)c1=O)NC1CCN(Cc2ccccc2)CC1 | nt | 5.86µM* | -10.1% | -2.8% | nt
Cc1cccc(C(=O)N2CCCCC2CCN2CCCCC2)c1 (stereo not given) | -7.3% | nt | nt | nt | -7.0%
COc1ccc(C(=S)N2CCCC2)cc1OC | -14.9% | nt | -1.9% | 2.9% | -3.3%
COCCCn1c(=N)c(C(=O)NCc2ccc3c(c2)OCO3)cc2c(=O)n3cccc(C)c3nc21 | -13.3% | nt | nt | 0.1% | -11.2%
COc1ccc(CCNC(=O)Cc2c(C)c3cc4c(C(C)(C)C)coc4c(C)c3oc2=O)cc1OC | -29.5% | nt | nt | nt | -22.0%
O=C(C[n+]1cccc2cc(Cl)ccc21)c1cccc([N+](=O)[O-])c1 | 14.0% | nt | nt | nt | 55.2%
